Consider 39 compounds from PubChem BioAssay (NCI).

The structures appear in SMILES notation. Compounds without any hit were thinned out: in the full panel of roughly 83,000, 20% have a hit.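 Cell lines were cultured in 96-well plates, exposed to a single compound concentration, and assessed for percent growth 48 hours later.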 A number with no mark means an inactive call. Active and inactive are the calls of the source. How the source made its calls: active means growth percent below 10; inactive means the rest.

The subject of the assay is LOX IMVI melanoma. Put plainly: NCI-60 one-dose screen, 48 h (100 = growth as untreated, 0 = no growth, -100 = all killed). The settings on record: 10 µM.
As to `S=C1SCC(c2ccccc2)S1` (centres undefined), the growth was 103%. As to `Nc1ncnc2[nH]c(=O)[nH]c12`, the growth is 95.2%. The value for `Cc1ccc(S(=O)(=O)Oc2ccc3c4c(c(=O)oc3c2)CCCCC4)cc1` was 62.8%; that for `CCN(CC)CCSCCN(CC)CC` was 99%. With `O=C(Nc1ccccc1)Nc1cccc(-n2cc(-c3ccncc3)c(-c3ccc(O)c(Cl)c3)n2)c1`, the growth was 47.7%. In the case of `O=C(Nc1cccc(-n2cc(-c3ccncc3)c(-c3ccc(O)c(Cl)c3)n2)c1)c1cccc(C(F)(F)F)c1`, the growth is 33%. In the case of `O=C(CC(NC(=O)OCc1ccccc1)C(=O)OCc1ccccc1)OCc1ccccc1` (centres undefined), the growth was 101%. The value for `COc1ccc(Oc2nc(NC3CCCC3)nc(Sc3ccc(OC)cc3)n2)cc1` was 72.6%. Regarding `COc1ccc(-c2nn(-c3cccc(NC(=O)c4ccc(N5CCOCC5)c(C(F)(F)F)c4)c3)cc2-c2ccncc2)cc1Cl`, the growth was 74.2%. Turning to `COc1ccc(-c2nn(-c3cccc(NC(=O)Nc4ccccc4)c3)cc2-c2ccncc2)cc1Cl`, the growth is 29%.

In the case of `CCCCCCCCCCCCCCCC(=O)OC1[C@@H](OC(=O)CCCCCCCCCCCCCCC)[C@@H](C(=O)N[C@@H](CCCCN)C(=O)OC)O[C@H]1n1cnc2c(=O)[nH]c(NC(=O)C(C)C)nc21` (some centres undefined), the growth is 93.5%.

`CCc1ccc2c(c1)N(CCO)C1=C(C(=O)OC1)C2c1cc(OC)c(OC)c(OC)c1` (centres undefined): the growth is 25%.

For `O=S(=O)(NCCCNc1nccc(-c2c(-c3ccc(F)cc3)nc3sccn23)n1)c1ccc2ccccc2c1`, the growth was 37.3%. The value for `CN(C)c1ccc(/C=C/C=N/NC(=O)c2cc(O)c(O)c(O)c2)cc1` was 91.4%; that for `Cc1ccc(S(=O)(=O)OCCN(CCOS(=O)(=O)c2ccc(C)cc2)c2c[nH]c(=O)[nH]c2=O)cc1` was 104%. The value for `O=c1oc2cc(OS(=O)(=O)c3ccccc3)ccc2c2c1CCCCC2` was 63.8%; that for `COc1ccc(-c2nn(-c3cccc(NC(=O)c4ccc5c(c4)OCCO5)c3)cc2-c2ccncc2)cc1Cl` was 29.9%. As to `Cc1ncc(-c2ccoc2)c(NC2CCCCCC2)n1`, the growth is 96.9%. For `Clc1ccc(Sc2nc(NC3CC3)nc(Sc3ccc(Cl)cc3)n2)cc1`, the growth was 91.3%. Turning to `CN(C)CCN1C(=O)c2cccc3c(-c4ccc5ncn(C6CCCCC6)c5c4)ccc(c23)C1=O`, the growth is 13.8%. The same measure for `O=C(Nc1cccc(-n2cc(-c3ccncc3)c(-c3ccc(O)c(Cl)c3)n2)c1)Nc1cccc(C(F)(F)F)c1`: 1.13% (active).

For `CN(C)Cc1cn(-c2ncc(-c3ccc(C(F)(F)F)cc3)c(NC3CCCCCC3)n2)nn1`, the growth was 95.7%. As for `COc1ccc(/C=C/C(C)=N/OCC(=O)O)cc1`, the growth is 96.9%. Consider `COc1ccc(-c2nn(-c3cccc(NC(=O)c4cc(C(F)(F)F)cc(C(F)(F)F)c4)c3)cc2-c2ccncc2)cc1Cl`, for which the growth is 80.3%. The same measure for `O=C1CC[C@@H]2CCCC[C@@H]2C1`: 101%; for `COc1ccc(C2=NN(C(=O)c3ccc(S(C)(=O)=O)cc3)C(c3ccc(OC)c(OC)c3)C2)c(OC)c1` (centres undefined): 103%; for `O=C1OCC2=C1C(c1cccc(Cl)c1)c1cc3c(cc1N2CCO)CCC3` (centres undefined): 12.6%.

`COc1ccc2c(c1)N(CCO)C1=C(C(=O)OC1)C2c1cc(OC)c(OC)c(OC)c1` (centres undefined): the growth is 25.1%. The same measure for `CCOC(=O)c1ccoc1`: 99.6%.

Consider `O=S(=O)(NCCNc1nccc(-c2c(-c3ccc(F)cc3)nc3sccn23)n1)c1ccc2ccccc2c1`, for which the growth is 71.3%.

As for `CC1=C(N2CCOCC2)C(N2CCOCC2)=C(C)C(=O)C1=O`, the growth was 101%. For the compound `O=C1OCC2=C1C(c1ccc(Cl)c(Cl)c1)c1cc3c(cc1N2CCO)OCCO3` (centres undefined), the growth is 44.3%.

For the compound `COc1cc2c(cc1OC)N(CCO)C1=C(C(=O)OC1)C2c1ccc(Cl)c(Cl)c1` (centres undefined), the growth was 95.9%. `O=C1NC(=O)c2ncccc21`: the growth was 101%.

Consider `CNc1ncc(-c2ccc(C(F)(F)F)cc2)c(NC2CCCCCC2)n1`, for which the growth was 85.8%. Consider `COc1ccc(/C(=C2/O[C@@H]([C@H]3COC(C)(C)O3)[C@H]3OC(C)(C)O[C@@H]23)c2cc(OC)c(OC)c(OC)c2)cc1O`, for which the growth was 47.6%.

On to `O=C(NC(Cc1ccc(O)cc1)C(=O)N=Nc1c(O)[nH]c2ccccc12)c1ccccc1` (centres undefined), for which the growth is 89.1%.

Consider `O=C(CNC(=O)OCc1ccccc1)NCC(=O)Oc1ccc([N+](=O)[O-])cc1`, for which the growth is 87.6%.

In the case of `COc1cc2nc(Nc3cccc(C(=O)O)c3)nc(N)c2cc1OC`, the growth was 96.3%.
